TRPM1 prom inh = reduces MITF-dependent TRPM1 promoter luciferase signal; SK-MEL-5 TRPM1 promoter luciferase, 24 h; inhibition, % at 12.5 µM; 330,000 tested, 0.83% active; AID 488899;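 active means mean inhibition across replicates of 60% or more, whatever share of single replicates reaches that level; inconclusive means some that reach 60%, reason not given; inactive means mean inhibition across replicates below 60%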
Gli-Sufu block = Gli-Sufu pathway antagonism; Sufu-KO-LIGHT fibroblasts, Gli luciferase reporter luminescence; inhibition, % at 5 µM; 340,000 tested, 0.74% active; AID 588413;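 active means inhibition above about 55%, limit read from the data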
Shn3 inh set2 = reduces Shn3 3'UTR luciferase signal in osteoblasts; Clone20 osteoblast Shn3 3'UTR firefly luciferase, 24 h; inhibition, % at 12.5 µM; 360,000 tested, 0.52% active;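 active means mean inhibition of at least 75% with every replicate also reaching 75%; inconclusive means mean inhibition at least 75% but some replicate below; inactive means mean inhibition below 75%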
Jurkat NFkB inh = inhibitors of the PMA/ionomycin-induced NF-kB reporter in Jurkat cells; PMA/ionomycin-induced NF-kB luciferase reporter, luminescence; AID 435003; 330,000 tested, 0.53% active; inhibition, % at 4 µM; in the data active means inhibition above about 50%
EBV LMP1 NFkB = inhibitors of Epstein-Barr LMP1-induced NF-kappaB reporter. LMP1-induced NF-kappaB luciferase reporter cells, luminescence. inhibition, % at 12.5 µM. 350,000 tested, 0.69% active. AID 504558; in the data active means inhibition above about 41%; inconclusive means no clear call, values can overlap the other calls
697 NFkB inh = inhibitors of the PMA/ionomycin-induced NF-kB reporter in 697 B cells; 697 B-cell NF-kB luciferase reporter, 16 h; inhibition, % at 4 µM; 330,000 tested, 0.33% active; in the data active means inhibition above about 35%
Numbers stand for hits; - = inactive; ? = inconclusive; . = no result given; ! = not confirmed by another sample. Hits are enriched below; roughly 2.3% of the tested compounds scored in any of these assays.

SMILES	TRPM1 prom inh	Gli-Sufu block	Shn3 inh set2	Jurkat NFkB inh	EBV LMP1 NFkB	697 NFkB inh
CCC1CCCCN1C(=O)COc1cccc2c1CCN(C)C2=O (configuration not stated)	-	-	-	-	-	-
Cc1cccc(NS(=O)(=O)c2ccc(NS(=O)(=O)c3cccs3)cc2)c1	-	.	-	-	-	-
COc1ccc(C(=O)Nc2ccnn2C2CCN(Cc3cn(C)nc3C)CC2)cc1	-	-	-	-	-	-
CCc1nnc(NC(=O)CC(=O)Nc2ccccc2C(=O)O)s1	-	-	-	-	-	-
COc1ccc(C(c2c(C)n(C)n(-c3ccccc3)c2=O)c2c(C)n(C)n(-c3ccccc3)c2=O)c(OC)c1OC	-	-	-	-	80	-
Cc1c(C(=O)Nc2cnccn2)oc2ccccc12	-	-	-	-	-	-
Cc1c(N=Nc2c(-c3ccc([N+](=O)[O-])cc3)[nH]n(C(N)=S)c2=O)cccc1[N+](=O)[O-]	62	68	-	.	-	.
CS(=O)(=O)c1nc(-c2ccccc2)cc(C(F)(F)F)n1	94.6	-	95.1	-	-	-
O=C(O)CCC(=O)Nc1ccc(N=Nc2ccccc2)cc1	-	-	-	.	-	.
CC(=O)N1c2ccc(S(=O)(=O)N3CCC(C(=O)Nc4cccc(F)c4)CC3)cc2CC1C (configuration not stated)	-	-	86	-	-	-
Cc1ccccc1-c1nc(CN2CCC(C(=O)NCCC3=CCCCC3)CC2)c(C)o1	-	-	-	-	-	-
Cc1cc(=O)n2nc(N3CCC(C(=O)NCc4ccco4)CC3)sc2n1	-	-	-	-	-	-
COc1cc(-c2nc3ccccn3c2/N=C/c2cccc(F)c2)ccc1O	-	-	-	-	-	-
O=C1CC(Sc2nnnn2-c2ccccc2)C(=O)N1c1cccc(Cl)c1 (configuration not stated)	-	-	90	-	-	-
COc1ccc(NC(C)=O)cc1S(=O)(=O)NC(Cc1ccccc1)C(=O)O (configuration not stated)	-	-	-	-	-	-
CCCCn1c(=S)[nH]c2cc(S(=O)(=O)N3CCOCC3)ccc21	-	-	-	-	-	-
CCOC(=O)c1cnc2ccc(C)cn2c1=O	-	-	-	-	-	-
COc1ccc2c(c1)-c1c(ssc1=S)C(C)(C)N2	-	-	-	-	45	-
COc1ccc(C2c3c(ncn(CCCN4CCOCC4)c3=N)Oc3ccc4ccccc4c32)cc1OC (configuration not stated)	79.8	-	-	-	-	-
CCn1cc(C2Nc3ccccc3C(=O)N2O)c(C)n1 (configuration not stated)	-	-	-	-	47.3	-
CC1CCN(S(=O)(=O)c2ccc(NC(=O)CSc3ncccc3C(=O)O)cc2)CC1	-	-	-	-	-	-
CCOC(=O)c1cnc(-n2nc(C)cc2C)nc1NC1CCCCC1	-	81.6	-	-	-	-
NNC(=O)CN1CCCc2ccccc21	-	-	-	-	-	-
O=C(Oc1ccc(NC2=C(Cl)C(=O)c3ccccc3C2=O)cc1)c1ccc([N+](=O)[O-])cc1	82	-	-	.	-	.
Cn1c(=O)[nH]c(=O)c2c1nc([N+](=O)[O-])n2Cc1ccccc1	93	-	98	-	95	-
SMILES	TRPM1 prom inh	Gli-Sufu block	Shn3 inh set2	Jurkat NFkB inh	EBV LMP1 NFkB	697 NFkB inh
CN(C)c1ccc(/C=C2\CCC/C(=C\c3ccccc3)C2=O)cc1	-	-	-	.	-	.
COc1ccc(C2c3ccc4ccccc4c3Oc3ncn(CCO)c(=N)c32)cc1 (configuration not stated)	77.5	-	-	-	-	-
CC(Cl)=CCn1c(NCCc2ccccc2)nc2c1c(=O)n(C)c(=O)n2C	.	.	92	.	.	.
O=[N+]([O-])c1cccnc1N1CCN(Cc2ccc3c(c2)OCO3)CC1	-	-	-	-	-	-
Cc1ccc(-n2ncc3c(N4CCCC4)ncnc32)c(C)c1	-	-	-	-	-	-
Cc1cc[n+](-c2[nH]c(=O)sc2/C=N/N=C(\[O-])c2ccncc2)cc1	-	-	-	-	70.5	-
O=C(NC(=S)N1CCN(c2ccccn2)CC1)c1ccco1	-	-	-	-	53.7	-
COc1cccc(/C=N/Nc2ncccc2[N+](=O)[O-])c1OC	-	-	.	-	59	-
CN(C)S(=O)(=O)c1cccc(C(=O)NCC(C)(C)CNC(=O)c2cccc(S(=O)(=O)N(C)C)c2)c1	-	-	-	-	-	-
C#CCOCCOCCOCCNc1nc(N2CCN(C(=O)CCCCCCCCCCNC(=O)[C@H]([C@@H](C)CC)n3cc(CCCCCN)nn3)CC2)nc(N2CCN(C(=O)CCCCCCCCCCNC(=O)[C@H](CO)n3cc(CCCCCN)nn3)CC2)n1	81.6	-	-	-	-	-
CC(=O)c1ccc(N2C(=O)[C@@H]3C(C(=O)CCN4C(=O)c5ccccc5C4=O)=NN[C@@H]3C2=O)cc1	-	-	-	-	-	-
Cc1ccc(C#N)c(SCc2cc3c(cc2Cl)OCO3)n1	-	-	-	-	-	-
COc1ccc(N2CCN(c3oc(-c4ccccc4OC)nc3C#N)CC2)cc1	-	-	-	-	-	-
CC(=O)OCC(=O)[C@@]1(O)CC[C@H]2[C@@H]3CCC4=CC(=O)CC[C@]4(C)[C@H]3[C@@H](O)C[C@@]21C	-	-	-	-	86.1!	-
O=c1c2c3nc4ccccc4nc3n(-c3ccc4c(c3)OCCO4)c2ncn1C1CCCC1	82	-	-	-	-	-
O=C(CCN1C(=O)/C(=C\c2ccccc2Cl)SC1=S)Nc1cccnc1	-	-	-	-	-	-
O=C1C=CC(=O)N1c1ccc2c(c1)C(NC(=O)C(F)(F)F)c1ccccc1-2 (configuration not stated)	86	-	-	.	-	.
N#CC1=C(N)OC2=C(C(=O)CCC2)C12C(=O)N1CCCc3cccc2c31 (configuration not stated)	-	-	-	-	84.2	-
O=C(NCc1ccccn1)C1CCCN(S(=O)(=O)c2cc(Cl)ccc2Cl)C1 (configuration not stated)	98.1	-	-	.	-	.
O=C1C(SCCO)=C(SCCO)C(=O)c2ccccc21	111.2	-	92.5	-	59.0	-
CCOC(=O)c1csc(NC(=O)CSc2nnnn2-c2ccc(OC)cc2)n1	-	-	-	-	-	-
O=C(N[C@@H]1C/C=C\C[C@H](CC(=O)N(CCO)Cc2ccccc2)C(=O)N[C@@H](Cc2ccccc2)COC1=O)OCC1c2ccccc2-c2ccccc21	-	-	-	-	-	-
CCOc1cc(/C=C\[N+](=O)[O-])ccc1OCC(=O)Nc1ccccc1C	91	-	95	-	-	-
Cc1csc(N/N=C/c2ccccc2F)n1	-	-	-	-	87	-
Cc1ccc(C)c(S(=O)(=O)Nc2ccc(C(=O)N3CCOCC3)cc2)c1	.	.	-	.	-	.
CCc1cc2cc(C(=O)Nc3ccc(F)cc3)sc2s1	-	-	-	-	-	-
CC(=O)Nc1ccc(S(=O)(=O)NCc2nc(-c3ccccc3Cl)no2)cc1	-	-	-	-	-	-
CN1CCCc2cc3c(C(F)(F)F)cc(=O)oc3nc21	-	96	-	-	-	-
